Experimental data as given in PubChem BioAssay.
“And” between values parts separate entries of the source, which are not always exact repeats. Equal values may be shown once.

Assays:
[1] = system: Botulinum neurotoxin type F light chain protease (Clostridium botulinum); assay: Clostridium botulinum type F light chain protease inhibitors, microsphere substrate cleavage, validation (AID 588459); settings: multiplex microsphere protease substrate cleavage assay, flow cytometry; at 10 µM; hits give high values
[2] = biological target: Botulinum neurotoxin type A (Clostridium botulinum) (UniProt P0DPI0); assay: BoNT/A light chain protease inhibitors, biochemical, multiplex microsphere flow cytometry, validation set (AID 588460); settings: at 10 µM, hits give high values
[3] = biological target: Lethal factor (Bacillus anthracis) (UniProt P15917); assay: Bacillus anthracis lethal factor inhibition, microsphere flow cytometry protease assay, validation at 10 µM (AID 588461); settings: multiplex microsphere protease cleavage assay, hits give high values

Measured: inhibition

CC(C)c1ccc2[nH]c3c(c2c1)CCCC3=O
inactive: [1] 0.3% | [2] -0.8% | [3] -3.4%

COc1ccc(CNC(=O)c2c(O)c3cccc4c3n(c2=O)CCC4)cc1
inactive: [1] 4.9% | [2] -0.1% | [3] -5.7%

CCCNC(=O)NS(=O)(=O)c1ccc(Cl)cc1
inactive: [1] 5.6% | [2] -0.4% | [3] -1%

CN(C)c1ccc(CNCCC(Cc2ccccc2)c2ccco2)cc1 (stereo not given)
inactive: [1] -4.5% | [2] -0.8% | [3] -8.8%

Cc1cc(C(C)(C)C)c(O)c(C)c1CC1=NCCN1
inactive: [1] 0.7% | [2] -1.1% | [3] 3.7%

C[n+]1ccccc1/C=N/O
inactive: [1] 2.2% and 2.6% | [2] 0.3% and 1.2% | [3] -1.8% and -6.4%

COc1cc(CO)ccc1OCc1nnnn1-c1ccc(C)cc1
inactive: [1] -0.2% | [2] -1% | [3] -8.2%

COc1cc2oc(-c3ccc(O)cc3)cc(=O)c2c(OC)c1O
inactive: [1] -1.9% | [2] -0.3% | [3] -2.3%

O=C(O)/C=C/c1cccc(OCc2ccccc2)c1
inactive: [1] -2.1% | [2] -0.9% | [3] 3.3%

NCCCC(N)(C(=O)O)C(F)F (stereo not given)
inactive: [1] -3% | [2] 0.5% | [3] -2.1%

C[N+](C)(C)CCCC(=O)c1ccc2c(c1)OCO2
inactive: [1] -4% | [2] -1.8% | [3] -6%

CC(C)(C)N1NC2(CCCCC2)NC1=S
inactive: [1] 4.9% | [2] -1.4% | [3] -1.4%

COc1cccc(C2CCCN2Cc2nc(CCC(C)C)no2)c1 (stereo not given)
inactive: [1] -2.5% | [2] -0.8% | [3] -7.6%

COc1ccc(CN2CCCCC2C(=O)Nc2ccc(OC)c(OCC(C)C)c2)cc1OC (stereo not given)
inactive: [1] 0.9% | [2] 0.2% | [3] -1.3%

CC(C)OC(=O)C1C(=O)CC(C)(O)C(C(=O)OC(C)C)C1c1cccc(O)c1 (stereo not given)
inactive: [1] 3.9% | [2] -0.2% | [3] -2.7%

CCCC(=O)O[C@]1(C(=O)CO)CC[C@H]2[C@@H]3CCC4=CC(=O)CC[C@]4(C)[C@H]3[C@@H](O)C[C@@]21C
inactive: [1] 5.1% | [2] 0.1% | [3] -0.6%

O=c1[nH]c(=O)n(C2CCCO2)cc1F (stereo not given)
inactive: [1] -5.7% | [2] -0.7% | [3] 1.8%

O=C(Cc1c[nH]c2ccccc12)OCCOC(=O)Cc1c[nH]c2ccccc12
inactive: [1] 0.9% | [2] -0.1% | [3] -5.9%

CN1C(=O)C(O)(CC(=O)c2ccccc2O)c2cc(Br)ccc21 (stereo not given)
inactive: [1] 3.2% | [2] -0.1% | [3] -5.4%

CCC(C)NCCOc1ccc(C(C)(C)c2ccccc2)cc1 (stereo not given)
inactive: [1] -2% | [2] 0.7% | [3] -12.8%

O=C(NCCC(c1ccccc1)c1ccco1)c1cccs1 (stereo not given)
inactive: [1] 3.1% | [2] -2.7% | [3] 3%

Cc1ccccc1-c1nn(-c2ccc(F)cc2F)cc1CNCCN(C)C
inactive: [1] -1.9% | [2] -0.5% | [3] -2.9%

CC(C)=CCC(C)(C)/C=N/NC(N)=O
inactive: [1] 1.8% | [2] 0.6% | [3] 10.3%

CC[n+]1ccc2cc(OC)c(OC)cc2c1Cc1ccc(OC)c(OC)c1
inactive: [1] -0.2% | [2] 0.7% | [3] -0.5%

Cc1ccc2c(ccc(=S)n2C)c1
inactive: [1] 1.7% | [2] 0.8% | [3] 7.4%

CC12CCC(C(=O)N3CCc4ccccc43)(CC1=O)C2(C)C (stereo not given)
inactive: [1] 0.6% | [2] -0.7% | [3] -0.2%

O=C(/C=C/c1ccc(F)cc1)NC(=S)N1CCCCC1c1cccnc1 (stereo not given)
inactive: [1] 1% | [2] -0.6% | [3] -0.1%

Cn1cc(CN2CCN(CCO)CC2)c(-c2ccc(Oc3ccccc3)cc2)n1
inactive: [1] 2.6% | [2] 0.5% | [3] -1.5%

C=CC1=C(C(=O)O)N2C(=O)C(NC(=O)Cc3ccccc3)C2SC1 (stereo not given)
inactive: [1] 2.1% | [2] 0.1% | [3] -3.4%

CN(Cc1c(C(=O)N(C)Cc2ccccc2)nc2ccccn12)CC1Cc2ccccc2O1 (stereo not given)
inactive: [1] 4.4% | [2] 0.4% | [3] -5.9%

COc1cc(NC(=S)NC(=O)c2cccs2)ccc1NC(=O)C(C)C
inactive: [1] -2.2% | [2] 0.1% | [3] -4%

CC12CN3CC(C)(CN(C1)C3c1ccc(Br)cc1O)C2 (stereo not given)
inactive: [1] -1.8% | [2] -1.2% | [3] -7.5%

O=C(CCCC(=O)OCC1CCCO1)OCC1CCCO1 (stereo not given)
inactive: [1] 1.9% | [2] -0.9% | [3] -1.6%

CNCCCC1c2ccccc2C=Cc2ccccc21
inactive: [1] -5.9% | [2] -1.6% | [3] -1%

COCC(C)NC(=O)c1ccc(CN2CCc3ccccc3C2)cc1 (stereo not given)
inactive: [1] 5.2% | [2] 0% | [3] -7.8%

O=C(COc1ccc2ccc(=O)oc2c1)c1ccccc1
inactive: [1] -5.2% | [2] -1.1% | [3] 1%

CC(C)(S)[C@@H](N)C(=O)O
inactive: [1] 2.9% | [2] -0.8% | [3] 1.1%

CC(C)(C)C(=O)N1CCCC1C(=O)O (stereo not given)
inactive: [1] -1% | [2] -1.2% | [3] -0.9%

COc1ccc(/C=C2\CCn3c2nc2cc(C(=O)O)ccc2c3=O)cc1OC
inactive: [1] 1.4% | [2] 1% | [3] 8%

CC(C)OC(=O)C1C2C=CC3(CN(CC4CCCO4)C(=O)C13)O2 (stereo not given)
inactive: [1] 0.2% | [2] 0.8% | [3] -2.9%

COc1ccc(N2C(=O)C3CCCN3C2=O)cc1 (stereo not given)
inactive: [1] 1.8% | [2] 0.4% | [3] -0.1%

COc1ccc(C2N3CC4(C)CN2CC(C)(C3)C4)cc1OC (stereo not given)
inactive: [1] -0.3% | [2] -1.6% | [3] -4.9%

CC12CCC(C(=O)NCc3ccc4c(c3)OCO4)(CC1=O)C2(C)C (stereo not given)
inactive: [1] 1.9% | [2] 1.2% | [3] 4.8%

CC(=O)c1c(N)nc2n(c1=O)CCCCC2
inactive: [1] -2.9% | [2] -1% | [3] -2.9%

Cc1ccc2c(c1)C1OCCC1C1N2C(=O)C2C(C(=O)O)C3C=CC21O3 (stereo not given)
inactive: [1] -1.8% | [2] -0.8% | [3] 5.5%

COc1ccccc1C(=O)Oc1ccc2c(c1)O/C(=C\c1ccncc1)C2=O
inactive: [1] -0.7% | [2] 0.7% | [3] -8.2%

O=C(O)C[C@@H](O)C(=O)O
inactive: [1] 0.4% | [2] -0.4% | [3] -1.2%

O=C(/C=C/c1ccco1)NCc1ccc2c(c1)OCO2
inactive: [1] -2.9% | [2] -0.4% | [3] 6.8%

Cc1ccc(CSCC(=O)NCCCN2CCOCC2)cc1
inactive: [1] 1.4% | [2] -1.7% | [3] 3.8%

COc1cc(C=NCC2OCCc3ccccc32)cc(OC)c1 (stereo not given)
inactive: [1] 5.8% | [2] 0.3% | [3] 3.3%

O=c1[nH]cc(F)c(=O)[nH]1
inactive: [1] 0.6% | [2] -1.2% | [3] -1.9%

O=C(CCCCC(=O)NC1CCCC1)NC1CCCC1
inactive: [1] 1.5% | [2] 0.2% | [3] -3.4%

CCCCOc1cc(C(=O)NCCN(CC)CC)c2ccccc2n1
inactive: [1] 8.5% and -0.1% | [2] 1.5% and -0.6% | [3] -1.9% and 2.1%

CCN(CC)c1ccc(C2=NNC(=O)CC2C)cc1[N+](=O)[O-] (stereo not given)
inactive: [1] -2.1% | [2] -0.3% | [3] -6.2%

CCOc1ccc(CC2c3cc(OCC)c(OCC)cc3CCN2C(=O)CN2CCN(C)CC2)cc1OCC (stereo not given)
inactive: [1] -5.9% | [2] -1.4% | [3] 7.9%

OCCN(Cc1nc(-c2ccc3c(c2)OCO3)no1)Cc1cccs1
inactive: [1] 2.4% | [2] 0.4% | [3] 2%

CCCCC[C@H](O)/C=C/C1=C(CCCCCCC(=O)O)C(=O)CC1
inactive: [1] -0.6% | [2] -0.5% | [3] 2.4%

CC(C)(C)OC(=O)NCCC(=O)Oc1ccc2ccc(=O)oc2c1
inactive: [1] -1.5% | [2] -0.8% | [3] 0.5%

Cc1ccc2c(CC(=O)O)coc2c1
inactive: [1] -2.9% | [2] -1.3% | [3] -1.1%

O=c1oc2c(CN3CCN(CCO)CC3)c(O)ccc2cc1-c1ccccn1
inactive: [1] -0.2% | [2] 0.8% | [3] -4.2%

O=C(OCC1CCCN2CCCCC12)c1ccc2c(c1)OCO2 (stereo not given)
inactive: [1] -1.9% | [2] -1.6% | [3] -6.7%

N#CCC(N)=C(C#N)C#N
inactive: [1] -6% | [2] -2% | [3] -6%

Cc1cccc(Oc2coc3cc(OC(=O)c4cncc(Br)c4)ccc3c2=O)c1
inactive: [1] 2.1% | [2] 0.8% | [3] 2%

Cc1ccc(OCCSc2ncccn2)c(C)c1
inactive: [1] 3.4% | [2] 0.6% | [3] 1.7%

COc1ccc(O)c(C2=Nc3ccccc3N=C(c3ccccc3)C2)c1
inactive: [1] 0.8% | [2] 0.8% | [3] 4.2%
